# Source: PubChem (several laboratories)
# The full list was thinned out, with hits kept by preference.
# GIRK2 act = Activators of human GIRK2-containing channels; HEK293 GIRK2/NPY4 cells, thallium flux fluorescence; activation (% efficacy), % for hits at 75 µM; 34,000 tested, under 10 active; AID 1259324;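 active means primary screen hit, no activity in plain HEK293 cells, and in GIRK2-only cells above 5% efficacy rising with concentration; inactive means the rest, including fluorescent compounds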;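 further: efficacy is normalized control-subtracted fluorescence 15 s after thallium addition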
# Target sequence (P48051 whole entry, looked up): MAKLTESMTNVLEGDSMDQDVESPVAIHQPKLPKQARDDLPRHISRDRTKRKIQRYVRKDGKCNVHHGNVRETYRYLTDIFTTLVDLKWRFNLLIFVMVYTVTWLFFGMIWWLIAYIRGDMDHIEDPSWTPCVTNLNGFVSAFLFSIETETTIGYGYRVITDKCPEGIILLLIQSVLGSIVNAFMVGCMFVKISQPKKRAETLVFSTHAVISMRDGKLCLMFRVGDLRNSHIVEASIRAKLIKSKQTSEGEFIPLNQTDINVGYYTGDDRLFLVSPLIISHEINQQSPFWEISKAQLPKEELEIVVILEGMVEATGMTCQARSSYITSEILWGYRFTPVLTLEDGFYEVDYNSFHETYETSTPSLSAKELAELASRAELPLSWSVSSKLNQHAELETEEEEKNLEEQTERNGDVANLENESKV
# AMPAR-TARP mod = modulates AMPAR-stargazin complexes; O88602+P19491; HEK293 GluA2+stargazin, membrane potential dye (FDSS), glutamate EC50; hits were called plate by plate, in both directions; calls only at 30 µM; hit rate 3.5% among 40,000; AID 1259245;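 active means any of four per-well response measures lying three or more SD from its plate-wide compound average, in either direction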
# * marks the source's active call; other numbers are inactive results; i = inactive; . = no result given; + = active, no number; ! = not confirmed by another sample; [ ] = another dose, or the depositor's remark.
SMILES,GIRK2 act,AMPAR-TARP mod
O=C(Nc1nnc(-c2ccc(Br)s2)o1)C1CCCN1S(=O)(=O)c1cccs1 (configuration not stated),i,i
COc1ccc(Br)c(C(=O)Nc2cccc(-c3cnc4n3CCC4)c2)c1,i,i
CC(=O)Nc1ccc(C(=O)NCCNC(=O)Cn2cnc(C)cc2=O)cc1,i,i
COC(=O)c1cccc(NC(=O)c2nnn(-c3ccccc3F)c2C)c1,i,+
COc1ccc(CCS(=O)(=O)NCC(O)c2cccn2C)cc1 (configuration not stated),i,i
COCCn1c(SCc2ccc(Cl)cc2)nc2cc(C(=O)NC(C)C)ccc2c1=O,i,i
CCOC(=O)c1ccc(S(=O)(=O)N2CCN(c3ccc4nnc(CC)n4n3)CC2)cc1,i,i
C#CCn1c(=NC(=O)C2CCN(S(C)(=O)=O)CC2)sc2cc3c(cc21)OCCO3,i,.
O=C1CCC(C(=O)NCC#CCN2CCc3ccccc3C2)N1 (configuration not stated),.,i
Nc1nc2ccc(OC(F)(F)F)cc2s1,i,+
CCCNC(=O)Cn1nc2c(c1NC(=O)CC1CCCC1)CSC2,i,+
COc1ccc(NC(=O)c2ccc(C)c(S(=O)(=O)N3CCCCCC3)c2)c(OC)c1,.,i
CCc1nnc(NS(=O)(=O)c2ccc(NC(=O)c3ccc([N+](=O)[O-])o3)cc2)s1,.,i
Cc1ccc(Cl)cc1N1CCN(C(=O)Cn2c(-c3cnccn3)nc3ccccc32)CC1,i,+
S=c1nc(-c2ccc(Br)cc2)n(Cc2ccco2)c2c1CCCC2,.,+
O=S(=O)(NCC(O)(c1ccco1)C1CC1)c1cccc(C(F)(F)F)c1 (configuration not stated),i,+
C=CCN1C(=O)SC(CC(=O)Nc2ccc(NC(C)=O)cc2)C1=O (configuration not stated),i,i
O=C(Cc1cc(-c2ccc3c(c2)OCO3)on1)NCc1ccc2c(c1)OCO2,i,i
O=C(c1cccc(S(=O)(=O)N2CCOCC2)c1)N1CCCc2ccccc21,.,i
CCCNC(=O)C(=O)Nc1ccc2c(c1)N(C(=O)C(C)C)CCC2,i,i
CC1Cc2c(NC(=O)c3cccs3)nn(C)c2NC1=O (configuration not stated),i,i
COc1ccc(-n2nnnc2SC(C)C(=O)Nc2nccs2)cc1 (configuration not stated),.,+
CC1(C)CC(O)CC(C)(C)N1CC(O)COCCOc1ccc(F)cc1 (configuration not stated),i,.
C=CCN(CC=C)C(=O)c1cc(-c2ccccc2)nc2ccccc12,.,+
O=[N+]([O-])c1ccc(Nc2ccc(S(=O)(=O)Nc3nccs3)cc2)c([N+](=O)[O-])c1,14%*[18.8 µM],i
SMILES,GIRK2 act,AMPAR-TARP mod
Cc1cccc2sc(N(CCN3CCOCC3)C(=O)c3ccc([N+](=O)[O-])s3)nc12,i,i
Cc1cc(C)c2c(n1)nn1c(NCCN(C)C)cc(C)nc21,i,+
Cc1cccc(Nc2ccc(N3CCN(S(=O)(=O)c4c(C)noc4C)CC3)nn2)n1,i,+
Cc1c(C(=O)N(C)C2CCS(=O)(=O)C2)nnn1-c1ccccc1F (configuration not stated),i,i
CCOC(=O)c1ccccc1NC(=O)CSc1c(C)cnc2c1c(=O)n(C)c(=O)n2C,i,i
O=C(Nc1cccc(-c2cnc3n2CCC3)c1)c1ccc2c(c1)OCO2,i,+
Cc1ccc(S(=O)(=O)N2CCCCC2CC(=O)NCc2ccccn2)cc1 (configuration not stated),i,i
O=C(NCc1cccc2ccccc12)Nc1ccc(CC(=O)N2CCCC2)cc1,i,i
COC(=O)c1scc(-c2ccccc2)c1S(=O)(=O)N1CCCC1,.,i
COCCOC(=O)C1=C(C)Nc2ncnn2C1c1ccc(Cl)cc1 (configuration not stated),.,i
O=S(=O)(c1ccc(F)cc1F)N1CCN(Cc2nnnn2-c2ccc(F)cc2)CC1,i,i
CC1=NN(c2ccccc2)C(=O)C1C(=O)c1ccc(C)c(C)c1 (configuration not stated),i,+
COc1ccc(C)cc1NC(=O)C(=O)NCC(c1cccn1C)N1CCOCC1 (configuration not stated),i,i
Cn1nc(-c2ccccc2)cc1C(=O)Nc1cccc(-c2cnc3n2CCC3)c1,i,+
CCOC(=O)C1CCN(C(=O)Cc2csc(Nc3ccccc3)n2)CC1,i,i
O=C(Nc1cc(-c2ccccc2)nn1CCO)c1ccc2nsnc2c1,i,i
O=C(NCC(c1ccc(F)cc1)N1CCOCC1)NC1CCCCC1 (configuration not stated),.,i
Cc1c(C)n2c3c(=O)n(CC(=O)OCc4ccccc4)c(=O)n(C)c3nc2n1C(C)C,i,i
O=C(Nc1ccc(F)c(F)c1)c1n[nH]c2ccccc12,.,+
COc1ccc(S(=O)(=O)NCC2CCN(C3CCCC3)CC2)cc1,i,i
Cc1cc(C(=O)Nc2sc3c(c2C#N)CCN(Cc2ccccc2)C3)on1,i,.
COc1ccc(C2(CNC(=O)C3CCN(S(C)(=O)=O)CC3)CCCC2)cc1,i,+
O=C(Nc1ccc2nccnc2c1)c1csc2c1CCCC2,i,+
CC1=NN(c2ccccc2)C(=O)C1C(=O)c1ccc(Br)o1 (configuration not stated),i,+
Cc1nn(C2CCS(=O)(=O)C2)c2nc(-c3cccs3)cc(C(=O)NCCc3ccccc3)c12 (configuration not stated),i,.
SMILES,GIRK2 act,AMPAR-TARP mod
COc1ccccc1N1CCN(C(=O)CCc2csc(NC(=O)c3ccccc3)n2)CC1,i,i
Brc1ccc(Cn2c(CN3CCCC3)nc3ccccc32)cc1,.,i
CCOC(=O)c1c(SCC(=O)NCCc2ccccc2)nc(=O)[nH]c1C,i,i
COCCCn1c(N)c(S(=O)(=O)c2ccc(Cl)cc2)c2nc3ccccc3nc21,i,+
O=C(Cc1cccc2ccccc12)NCC1CCN(C(=O)COc2ccccc2)CC1,i,+
Cc1cc(C)c(S(=O)(=O)N2CCN(c3c(C)cccc3C)CC2)c(C)c1,.,i
O=C(NCCn1ncc2c(N3CCOCC3)ncnc21)c1ccccc1,i,i
N#Cc1nc(-c2ccc(S(=O)(=O)N3CCCCCC3)cc2)oc1NCCCn1ccnc1,i,+
COc1ccc(S(=O)(=O)N2CCN(c3ccc4nnc(-c5ccco5)n4n3)CC2)cc1,i,+
CSc1ccccc1NC(=O)c1ccc(=O)n(Cc2cc(C)ccc2C)c1,i,+
Cc1nn(C2CCS(=O)(=O)C2)c2nc(-c3ccccc3)cc(C(=O)N3CCCCCC3)c12 (configuration not stated),i,.
COc1ccc(-c2nnc3ccc(OCCNC(=O)Nc4ccccc4C)nn23)cc1OC,i,+
CC(C)(C)C(=O)N1CCc2ccc(N)cc21,i,i
COc1cccc(-c2cc(CC(=O)NCCCN3CCOCC3)no2)c1,i,+
CCc1nc2ccccc2n1CCOc1ccccc1,.,i
Cc1nc(NCC2CCCO2)nc(Nc2ccc(F)cc2)c1[N+](=O)[O-] (configuration not stated),i,i
